Measured values from PubChem BioAssay (NCATS).
Records with an inconclusive call do not appear. Calls of active or inactive are those of the source. Unless noted, calls come from the whole dose curve.

Legend:
[1] = Validation screen for inhibitors of Lassa infection (AID 463096)
[2] = Inducers of the Endoplasmic Reticulum Stress Response (ERSR) in human glioma: Validation (AID 504836; active = well fitted curve in the direction sought with a large enough effect; an effect the other way counts as inactive or inconclusive)
Outline: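 Stably transfected U87-MG human glioma cells carrying a GRP78-based luminescent sensor were seeded at 1000 cells/well, pin-dosed with compounds and incubated 16 h. Luciferase reagent was then added, and end-point luminescence was read after 10 min at room temperature.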

[3] = qHTS for Inhibitors of the Functional Ribonucleoprotein Complex (vRNP) of Lassa (LASV) Arenavirus: LASV Primary Screen - GLuc reporter signal (AID 1347082; calls by dose curve; tested in HEK293 reporter line; note: series mostly up to about 57 µM; nearly all actives have a fitted effect of over 60% in size)
[4] = qHTS for Inhibitors of the Functional Ribonucleoprotein Complex (vRNP) of Lassa (LASV) Arenavirus: Viability assay - alamar blue signal for LASV Primary Screen (AID 1347083; calls by dose curve; tested in HEK293 reporter line; note: series mostly up to about 57 µM; nearly all actives have a fitted effect of over 80% in size)
[5] = qHTS for Inhibitors of the Functional Ribonucleoprotein Complex (vRNP) of Lymphocytic Choriomeningitis Arenaviruses (LCMV): Viability assay - alamar blue signal for LCMV Primary Screen (AID 1347085; calls by dose curve; tested in HEK293 reporter line; note: series mostly up to about 57 µM; nearly all actives have a fitted effect of over 80% in size)
[6] = biological target: Nucleoprotein (Lymphocytic choriomeningitis virus (strain Armstrong)) (UniProt P09992); experiment: qHTS for Inhibitors of the Functional Ribonucleoprotein Complex (vRNP) of Lymphocytic Choriomeningitis Arenaviruses (LCMV): LCMV Primary Screen - GLuc reporter signal (AID 1347086); note: series mostly up to about 57 µM; nearly all actives have a fitted effect of over 70% in size
[7] = biological target: M-phase phosphoprotein 8 (Homo sapiens) (UniProt Q99549); experiment: qHTS Validation Assay for Inhibitors for MPP8 Chromodomain Interactions with Methylated Histone Tails (AID 488949; active = well fitted curve in the direction sought with a large enough effect; an effect the other way counts as inactive or inconclusive;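 note: AlphaScreen signal from MPP8 chromodomain bound to biotinylated H3K9me3 peptide; top concentration of the series differs between compounds; nearly all actives have a fitted effect of over 55% in size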)
Outline: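 AlphaScreen read-out: streptavidin donor and nickel chelate acceptor beads (final 10 ug/mL), 30 min in the dark at RT. Complex of 50 nM MPP8 and 50 nM b-H3(1-18)K9me3 peptide had been exposed to compounds for 30 min beforehand.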

Measured: Potency

Sequence of Nucleoprotein (Lymphocytic choriomeningitis virus (strain Armstrong)) (P09992 whole entry, looked up): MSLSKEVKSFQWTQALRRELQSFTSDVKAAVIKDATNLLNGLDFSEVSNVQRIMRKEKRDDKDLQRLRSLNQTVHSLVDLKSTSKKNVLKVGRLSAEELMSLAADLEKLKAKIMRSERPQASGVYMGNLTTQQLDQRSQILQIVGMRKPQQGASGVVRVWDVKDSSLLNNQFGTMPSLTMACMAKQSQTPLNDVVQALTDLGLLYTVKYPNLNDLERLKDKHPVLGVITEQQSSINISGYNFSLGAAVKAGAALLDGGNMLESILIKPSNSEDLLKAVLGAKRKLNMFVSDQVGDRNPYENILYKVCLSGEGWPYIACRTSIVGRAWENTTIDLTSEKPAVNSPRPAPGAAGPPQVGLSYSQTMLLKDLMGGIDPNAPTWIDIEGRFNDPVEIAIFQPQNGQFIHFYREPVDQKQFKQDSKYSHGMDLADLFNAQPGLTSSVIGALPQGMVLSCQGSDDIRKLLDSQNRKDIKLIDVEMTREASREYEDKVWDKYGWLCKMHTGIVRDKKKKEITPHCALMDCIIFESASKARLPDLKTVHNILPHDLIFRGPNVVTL
Sequence of M-phase phosphoprotein 8 (Homo sapiens) (Q99549 whole entry, looked up): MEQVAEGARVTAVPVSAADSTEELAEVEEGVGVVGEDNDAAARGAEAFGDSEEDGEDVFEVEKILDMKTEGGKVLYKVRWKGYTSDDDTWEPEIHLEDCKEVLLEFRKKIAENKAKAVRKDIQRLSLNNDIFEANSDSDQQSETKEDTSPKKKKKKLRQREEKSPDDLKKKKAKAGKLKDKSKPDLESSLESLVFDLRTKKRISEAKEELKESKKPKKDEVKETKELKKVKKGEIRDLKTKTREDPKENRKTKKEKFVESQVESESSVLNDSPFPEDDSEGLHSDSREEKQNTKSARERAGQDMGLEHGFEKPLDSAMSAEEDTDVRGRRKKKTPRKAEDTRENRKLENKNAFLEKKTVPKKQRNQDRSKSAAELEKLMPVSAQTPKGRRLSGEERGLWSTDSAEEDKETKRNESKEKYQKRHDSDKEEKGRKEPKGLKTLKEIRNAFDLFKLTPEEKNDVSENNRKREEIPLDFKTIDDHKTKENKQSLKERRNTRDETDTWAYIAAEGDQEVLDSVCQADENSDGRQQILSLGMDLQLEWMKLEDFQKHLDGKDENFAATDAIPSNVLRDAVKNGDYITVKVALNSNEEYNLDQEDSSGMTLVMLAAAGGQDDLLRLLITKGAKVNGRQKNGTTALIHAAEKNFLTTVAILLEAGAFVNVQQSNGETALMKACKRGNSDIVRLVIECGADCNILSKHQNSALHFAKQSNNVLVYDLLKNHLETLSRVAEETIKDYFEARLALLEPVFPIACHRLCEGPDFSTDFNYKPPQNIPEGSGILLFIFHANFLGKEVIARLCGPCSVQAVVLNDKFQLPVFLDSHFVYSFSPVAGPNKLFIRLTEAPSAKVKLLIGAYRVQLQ

CCCCCCCCCC[Si](C)(C)CCC(=O)NC(Cc1ccc(C)cc1)c1ccccc1 (stereo not given)
not listed: [7]
inactive: all other assays above

CCCCCCCCCCCCCCCC(=O)OC(CC(=O)O)C[N+](C)(C)C (stereo not given)
not listed: [7]
inactive: all other assays above

C=CCN1CCc2c(cc(O)c(O)c2Br)[C@@H](c2ccccc2)C1
not listed: [7]
inactive: all other assays above

Cn1c(=O)c2c(nc(/C=C/c3cccc(Cl)c3)n2C)n(C)c1=O
not listed: [7]
inactive: all other assays above

CC(/C=C/c1cccc(Oc2ccc(F)cc2)c1)N(O)C(N)=O (stereo not given)
not listed: [7]
inactive: all other assays above

Cn1cc(C(F)(F)F)nc1-c1ccc(OCC(O)CNCCOc2ccc(O)c(C(N)=O)c2)cc1 (stereo not given)
not listed: [7]
inactive: all other assays above

COc1ccc2c(c1)CCC1C2CC[C@@]2(C)C1CC[C@@H]2NCCCCCCN1C(=O)C=CC1=O (stereo not given in full)
inactive: all assays above

CCCCCC[C@@H]([C@@H](C)O)n1cnc2c(N)ncnc21
not listed: [7]
inactive: all other assays above

CN1C2CCC1CC(OC(=O)c1c[nH]c3ccccc13)C2 (stereo not given)
not listed: [7]
inactive: all other assays above

NC(Cc1cccc(-c2ccccc2CP(=O)(O)O)c1)C(=O)O (stereo not given)
not listed: [7]
inactive: all other assays above

Nc1ncnc2c1ncn2C1CCCO1 (stereo not given)
not listed: [7]
inactive: all other assays above

O=C(O)/C=C/C(O)c1ccc(Cl)cc1 (stereo not given)
not listed: [7]
inactive: all other assays above

CC(C)NCC(O)COc1ccc(CC(N)=O)cc1 (stereo not given)
not listed: [7]
inactive: all other assays above

NC1CONC1=O (stereo not given)
not listed: [7]
inactive: all other assays above
